# Results reported in ChEMBL document CHEMBL2218924, “A broad activity screen in support of a chemogenomic map for kinase signalling research and drug discovery” (Biochem J, 2013).
# Assays:
# [1] = target: Rho-associated protein kinase 2 (Homo sapiens) (UniProt O75116); conditions: at 1 µM
# [2] = target: Rho-associated protein kinase 2 (Homo sapiens) (UniProt O75116); conditions: at 10 µM
# [3] = target: Proto-oncogene tyrosine-protein kinase receptor Ret (Homo sapiens) (UniProt P07949); conditions: at 1 µM
# Proto-oncogene tyrosine-protein kinase receptor Ret (Homo sapiens), sequence (P07949 whole entry): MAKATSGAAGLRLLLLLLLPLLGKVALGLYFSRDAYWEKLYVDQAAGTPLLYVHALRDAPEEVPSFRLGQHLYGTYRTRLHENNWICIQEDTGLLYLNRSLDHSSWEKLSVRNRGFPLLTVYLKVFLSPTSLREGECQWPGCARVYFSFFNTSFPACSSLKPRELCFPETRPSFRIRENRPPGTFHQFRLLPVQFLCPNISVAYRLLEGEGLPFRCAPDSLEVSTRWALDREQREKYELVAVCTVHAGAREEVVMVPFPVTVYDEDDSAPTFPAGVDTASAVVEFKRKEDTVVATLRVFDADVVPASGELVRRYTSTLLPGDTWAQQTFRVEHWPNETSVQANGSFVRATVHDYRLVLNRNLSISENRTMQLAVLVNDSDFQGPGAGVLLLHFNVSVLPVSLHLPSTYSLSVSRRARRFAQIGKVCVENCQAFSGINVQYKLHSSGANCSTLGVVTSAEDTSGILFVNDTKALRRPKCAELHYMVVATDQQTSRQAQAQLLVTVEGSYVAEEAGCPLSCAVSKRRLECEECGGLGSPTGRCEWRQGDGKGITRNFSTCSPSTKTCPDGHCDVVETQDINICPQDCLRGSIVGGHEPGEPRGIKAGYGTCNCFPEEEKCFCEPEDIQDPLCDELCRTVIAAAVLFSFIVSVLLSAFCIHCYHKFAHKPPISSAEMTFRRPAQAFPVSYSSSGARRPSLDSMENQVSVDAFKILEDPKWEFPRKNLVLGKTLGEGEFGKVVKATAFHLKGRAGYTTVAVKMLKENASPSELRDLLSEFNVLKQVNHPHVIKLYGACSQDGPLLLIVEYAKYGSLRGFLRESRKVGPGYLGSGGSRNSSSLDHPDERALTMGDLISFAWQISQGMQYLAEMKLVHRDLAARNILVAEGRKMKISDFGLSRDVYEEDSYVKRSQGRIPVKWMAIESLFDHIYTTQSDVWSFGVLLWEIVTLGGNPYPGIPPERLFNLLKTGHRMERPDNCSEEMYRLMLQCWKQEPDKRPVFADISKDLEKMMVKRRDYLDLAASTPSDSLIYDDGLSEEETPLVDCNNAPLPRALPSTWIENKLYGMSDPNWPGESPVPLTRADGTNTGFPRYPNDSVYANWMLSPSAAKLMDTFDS
# [4] = target: Proto-oncogene tyrosine-protein kinase receptor Ret (Homo sapiens) (UniProt P07949); conditions: at 10 µM
# [5] = target: Macrophage-stimulating protein receptor (Homo sapiens) (UniProt Q04912); conditions: at 1 µM
# Macrophage-stimulating protein receptor (Homo sapiens), sequence (Q04912 25-304 limits assumed): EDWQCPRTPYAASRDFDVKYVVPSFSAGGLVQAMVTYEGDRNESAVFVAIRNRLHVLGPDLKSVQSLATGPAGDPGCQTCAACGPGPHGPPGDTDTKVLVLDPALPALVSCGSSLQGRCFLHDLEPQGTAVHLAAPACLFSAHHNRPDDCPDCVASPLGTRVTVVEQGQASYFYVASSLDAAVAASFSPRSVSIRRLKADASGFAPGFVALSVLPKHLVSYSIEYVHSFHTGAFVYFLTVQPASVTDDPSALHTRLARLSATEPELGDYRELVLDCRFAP
# Macrophage-stimulating protein receptor (Homo sapiens), sequence (Q04912 310-1400 limits assumed): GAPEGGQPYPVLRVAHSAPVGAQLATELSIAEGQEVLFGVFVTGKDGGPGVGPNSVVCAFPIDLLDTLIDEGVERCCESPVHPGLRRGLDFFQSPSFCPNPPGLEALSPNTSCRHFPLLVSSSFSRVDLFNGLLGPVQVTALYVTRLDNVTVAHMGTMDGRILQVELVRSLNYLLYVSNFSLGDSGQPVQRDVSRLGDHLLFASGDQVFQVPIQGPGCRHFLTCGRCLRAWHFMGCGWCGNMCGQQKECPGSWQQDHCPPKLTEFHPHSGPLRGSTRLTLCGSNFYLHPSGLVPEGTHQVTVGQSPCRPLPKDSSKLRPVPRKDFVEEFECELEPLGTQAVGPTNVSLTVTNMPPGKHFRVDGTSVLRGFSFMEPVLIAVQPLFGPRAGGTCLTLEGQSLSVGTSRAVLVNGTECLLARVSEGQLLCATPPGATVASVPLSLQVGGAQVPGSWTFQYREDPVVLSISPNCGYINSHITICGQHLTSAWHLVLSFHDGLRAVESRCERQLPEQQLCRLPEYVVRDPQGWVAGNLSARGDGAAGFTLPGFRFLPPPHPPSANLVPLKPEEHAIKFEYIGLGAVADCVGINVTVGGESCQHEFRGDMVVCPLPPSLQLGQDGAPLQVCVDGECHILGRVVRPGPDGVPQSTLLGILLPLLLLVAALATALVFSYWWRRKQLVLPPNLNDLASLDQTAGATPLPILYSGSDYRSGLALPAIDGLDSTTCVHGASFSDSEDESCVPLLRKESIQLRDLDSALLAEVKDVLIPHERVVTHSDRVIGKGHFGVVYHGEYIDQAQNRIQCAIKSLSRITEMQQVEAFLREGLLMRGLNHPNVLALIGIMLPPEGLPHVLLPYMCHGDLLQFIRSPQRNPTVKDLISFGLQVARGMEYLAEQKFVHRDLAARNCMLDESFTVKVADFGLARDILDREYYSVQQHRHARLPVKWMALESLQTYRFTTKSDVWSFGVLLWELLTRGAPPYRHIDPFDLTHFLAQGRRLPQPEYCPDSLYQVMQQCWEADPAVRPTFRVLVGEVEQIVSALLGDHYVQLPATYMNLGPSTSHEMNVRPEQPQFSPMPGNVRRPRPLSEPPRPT
# [6] = target: Macrophage-stimulating protein receptor (Homo sapiens) (UniProt Q04912); conditions: at 10 µM
# [7] = target: Proto-oncogene tyrosine-protein kinase ROS (Homo sapiens) (UniProt P08922); conditions: at 1 µM
# [8] = target: Proto-oncogene tyrosine-protein kinase ROS (Homo sapiens) (UniProt P08922); conditions: at 10 µM
# [9] = target: Ribosomal protein S6 kinase alpha-1 (Homo sapiens) (UniProt Q15418); conditions: at 1 µM
# Ribosomal protein S6 kinase alpha-1 (Homo sapiens), sequence (Q15418 whole entry): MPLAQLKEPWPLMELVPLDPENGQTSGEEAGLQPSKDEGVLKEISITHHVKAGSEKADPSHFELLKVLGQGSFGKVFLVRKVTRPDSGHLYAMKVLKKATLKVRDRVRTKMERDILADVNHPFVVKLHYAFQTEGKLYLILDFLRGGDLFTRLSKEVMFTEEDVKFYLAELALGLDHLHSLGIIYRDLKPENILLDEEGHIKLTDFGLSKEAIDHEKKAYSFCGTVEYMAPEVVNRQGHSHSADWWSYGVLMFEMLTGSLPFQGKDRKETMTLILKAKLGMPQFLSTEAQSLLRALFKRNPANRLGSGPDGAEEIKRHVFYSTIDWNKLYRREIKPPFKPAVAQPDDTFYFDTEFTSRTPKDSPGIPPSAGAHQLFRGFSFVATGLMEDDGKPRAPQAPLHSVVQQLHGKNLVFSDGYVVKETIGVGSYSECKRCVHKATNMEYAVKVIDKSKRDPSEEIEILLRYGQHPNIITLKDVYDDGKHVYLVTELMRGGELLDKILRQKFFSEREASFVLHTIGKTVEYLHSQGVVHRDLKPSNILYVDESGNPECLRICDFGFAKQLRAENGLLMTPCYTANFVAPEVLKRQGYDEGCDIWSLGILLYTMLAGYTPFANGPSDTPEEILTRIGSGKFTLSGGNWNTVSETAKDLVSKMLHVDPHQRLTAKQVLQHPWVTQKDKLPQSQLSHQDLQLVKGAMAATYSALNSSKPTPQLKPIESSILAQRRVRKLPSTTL
# [10] = target: Ribosomal protein S6 kinase alpha-1 (Homo sapiens) (UniProt Q15418); conditions: at 10 µM
# [11] = target: Ribosomal protein S6 kinase alpha-3 (Homo sapiens) (UniProt P51812); conditions: at 1 µM
# [12] = target: Ribosomal protein S6 kinase alpha-3 (Homo sapiens) (UniProt P51812); conditions: at 10 µM
# [13] = target: Ribosomal protein S6 kinase alpha-2 (Homo sapiens) (UniProt Q15349); conditions: at 1 µM
# Ribosomal protein S6 kinase alpha-2 (Homo sapiens), sequence (Q15349 whole entry): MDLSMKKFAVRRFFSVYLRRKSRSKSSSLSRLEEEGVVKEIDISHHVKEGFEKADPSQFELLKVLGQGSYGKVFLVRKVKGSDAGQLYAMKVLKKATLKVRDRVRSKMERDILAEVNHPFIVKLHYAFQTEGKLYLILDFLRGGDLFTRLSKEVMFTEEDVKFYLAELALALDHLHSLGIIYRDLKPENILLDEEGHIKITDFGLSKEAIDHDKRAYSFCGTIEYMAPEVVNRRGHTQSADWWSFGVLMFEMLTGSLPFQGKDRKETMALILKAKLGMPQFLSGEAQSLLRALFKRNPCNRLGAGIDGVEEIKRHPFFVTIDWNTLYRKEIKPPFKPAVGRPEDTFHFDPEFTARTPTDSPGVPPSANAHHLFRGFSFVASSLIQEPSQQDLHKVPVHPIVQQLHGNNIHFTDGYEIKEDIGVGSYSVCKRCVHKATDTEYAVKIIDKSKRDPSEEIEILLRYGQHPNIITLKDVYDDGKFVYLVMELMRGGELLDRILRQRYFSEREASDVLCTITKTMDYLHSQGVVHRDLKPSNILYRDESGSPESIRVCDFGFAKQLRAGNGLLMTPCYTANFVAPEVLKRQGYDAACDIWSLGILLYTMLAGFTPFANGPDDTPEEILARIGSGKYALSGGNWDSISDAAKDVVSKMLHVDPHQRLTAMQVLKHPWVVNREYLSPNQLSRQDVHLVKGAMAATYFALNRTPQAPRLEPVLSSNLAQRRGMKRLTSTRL
# [14] = target: Ribosomal protein S6 kinase alpha-2 (Homo sapiens) (UniProt Q15349); conditions: at 10 µM
# [15] = target: Ribosomal protein S6 kinase alpha-6 (Homo sapiens) (UniProt Q9UK32); conditions: at 1 µM
# Ribosomal protein S6 kinase alpha-6 (Homo sapiens), sequence (Q9UK32 whole entry): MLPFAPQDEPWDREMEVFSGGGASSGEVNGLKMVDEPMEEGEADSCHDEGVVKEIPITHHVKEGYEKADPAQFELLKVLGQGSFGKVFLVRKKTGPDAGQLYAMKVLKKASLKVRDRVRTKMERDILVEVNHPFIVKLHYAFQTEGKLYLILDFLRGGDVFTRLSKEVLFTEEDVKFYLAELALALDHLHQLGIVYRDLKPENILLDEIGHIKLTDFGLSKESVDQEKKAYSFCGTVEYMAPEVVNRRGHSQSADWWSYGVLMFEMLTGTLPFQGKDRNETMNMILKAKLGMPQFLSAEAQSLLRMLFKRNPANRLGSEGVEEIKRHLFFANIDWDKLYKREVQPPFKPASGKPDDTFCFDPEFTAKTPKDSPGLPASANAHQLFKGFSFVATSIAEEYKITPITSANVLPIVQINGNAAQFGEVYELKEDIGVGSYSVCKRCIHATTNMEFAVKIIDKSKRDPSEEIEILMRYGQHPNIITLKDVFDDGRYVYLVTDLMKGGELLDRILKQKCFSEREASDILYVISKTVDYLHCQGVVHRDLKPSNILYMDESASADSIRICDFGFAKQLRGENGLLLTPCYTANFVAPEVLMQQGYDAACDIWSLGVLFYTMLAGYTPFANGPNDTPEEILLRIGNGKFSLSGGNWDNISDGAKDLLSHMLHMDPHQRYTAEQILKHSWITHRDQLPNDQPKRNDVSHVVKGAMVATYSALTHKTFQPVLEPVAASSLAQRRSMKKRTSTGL
# [16] = target: Ribosomal protein S6 kinase alpha-6 (Homo sapiens) (UniProt Q9UK32); conditions: at 10 µM
# [17] = target: Mitogen-activated protein kinase 14 (Homo sapiens) (UniProt Q16539); conditions: at 1 µM
# Mitogen-activated protein kinase 14 (Homo sapiens), sequence (Q16539 whole entry): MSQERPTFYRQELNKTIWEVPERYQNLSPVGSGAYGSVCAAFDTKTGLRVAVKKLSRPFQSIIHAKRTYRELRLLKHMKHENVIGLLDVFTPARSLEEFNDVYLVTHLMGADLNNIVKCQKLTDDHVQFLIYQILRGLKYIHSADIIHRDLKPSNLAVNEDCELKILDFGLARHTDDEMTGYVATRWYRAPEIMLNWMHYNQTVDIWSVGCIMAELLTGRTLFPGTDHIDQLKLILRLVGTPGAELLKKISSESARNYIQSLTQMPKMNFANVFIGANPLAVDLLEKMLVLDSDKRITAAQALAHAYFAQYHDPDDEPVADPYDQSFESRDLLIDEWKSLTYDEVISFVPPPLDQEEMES
# [18] = target: Mitogen-activated protein kinase 14 (Homo sapiens) (UniProt Q16539); conditions: at 10 µM
# [19] = target: T1, Tyrosine-protein kinase receptor TYRO3 (Homo sapiens) (UniProt Q06418); conditions: at 1 µM
# T1 sequence (whole entry): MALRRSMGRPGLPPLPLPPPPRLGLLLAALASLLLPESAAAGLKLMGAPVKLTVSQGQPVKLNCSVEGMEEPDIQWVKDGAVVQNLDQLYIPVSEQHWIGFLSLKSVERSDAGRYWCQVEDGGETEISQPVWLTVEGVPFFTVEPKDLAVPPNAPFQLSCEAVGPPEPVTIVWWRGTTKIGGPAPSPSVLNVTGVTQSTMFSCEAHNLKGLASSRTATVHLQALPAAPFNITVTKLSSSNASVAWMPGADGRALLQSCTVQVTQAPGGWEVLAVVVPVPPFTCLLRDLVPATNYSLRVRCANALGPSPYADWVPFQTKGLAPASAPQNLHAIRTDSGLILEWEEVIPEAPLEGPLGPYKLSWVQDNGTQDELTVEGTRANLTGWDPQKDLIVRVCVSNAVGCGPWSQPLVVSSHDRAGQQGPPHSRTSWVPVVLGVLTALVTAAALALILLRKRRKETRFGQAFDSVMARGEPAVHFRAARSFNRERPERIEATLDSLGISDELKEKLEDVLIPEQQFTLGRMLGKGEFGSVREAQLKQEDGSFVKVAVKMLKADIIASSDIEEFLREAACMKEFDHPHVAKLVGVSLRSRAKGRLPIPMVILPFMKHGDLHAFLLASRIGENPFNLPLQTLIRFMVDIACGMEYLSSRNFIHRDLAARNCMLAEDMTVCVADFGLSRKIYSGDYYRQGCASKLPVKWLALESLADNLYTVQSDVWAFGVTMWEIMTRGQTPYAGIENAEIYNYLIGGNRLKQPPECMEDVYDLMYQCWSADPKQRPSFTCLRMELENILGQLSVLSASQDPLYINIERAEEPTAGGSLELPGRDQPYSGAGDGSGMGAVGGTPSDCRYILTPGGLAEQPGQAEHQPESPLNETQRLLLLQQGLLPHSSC
# [20] = target: T1, Tyrosine-protein kinase receptor TYRO3 (Homo sapiens); conditions: at 10 µM
SMILES,residual activity [1] [%],residual activity [2] [%],residual activity [3] [%],residual activity [4] [%],residual activity [5] [%],residual activity [6] [%],residual activity [7] [%],residual activity [8] [%],residual activity [9] [%],residual activity [10] [%],residual activity [11] [%],residual activity [12] [%],residual activity [13] [%],residual activity [14] [%],residual activity [15] [%],residual activity [16] [%],residual activity [17] [%],residual activity [18] [%],residual activity [19] [%],residual activity [20] [%]
N#Cc1cnc2cnc(NCc3cccnc3)cc2c1Nc1ccc(F)c(Cl)c1,2,3,88,62,100,88,67,52,2,1,0,-1,0,0,97,93,87,89,–,–
N#CCCc1ccc2c(c1)-c1[nH]c3ccc([N+](=O)[O-])cc3c1CC(=O)N2,8,7,80,49,–,–,–,–,45,24,9,3,8,1,16,5,–,–,75,59
COc1cc2ncnc(Nc3ccc(NC(=O)c4ccccc4)cc3)c2cc1OC,–,82,56,12,87,74,109,102,–,75,67,40,109,69,104,109,–,–,94,76
N#CC(C#N)=C(N)/C(C#N)=C/c1ccc(O)cc1,–,–,–,–,–,100,95,92,94,78,49,27,–,–,94,–,78,55,–,–
O=c1c2ccccc2[nH]c(=S)n1CCN1CCC(=C(c2ccc(F)cc2)c2ccc(F)cc2)CC1,109,86,104,108,72,78,98,99,113,61,79,50,119,100,114,91,97,104,82,102
CO[C@@H]1[C@H](N(C)C(=O)c2ccccc2)C[C@H]2O[C@]1(C)n1c3ccccc3c3c4c(c5c6ccccc6n2c5c31)C(=O)NC4,79,57,8,5,47,56,63,50,0,1,1,0,1,0,0,3,71,78,–,84
O=c1cc(-c2cccc3c2Sc2ccccc2S3)oc(N2CCOCC2)c1,102,101,102,83,90,104,109,96,87,94,106,93,98,99,96,87,103,99,93,103
O=C1Nc2ccc(Br)cc2/C1=C\c1cc2c([nH]1)CCCC2,101,82,74,69,116,84,–,80,84,81,45,37,79,76,79,113,–,–,–,–
CO[C@H]1[C@@H](OC)C[C@H](C)[C@@H](OC)C2=CC(=O)C=C(NC(=O)/C(C)=C/C=C/[C@H](OC)[C@@H](OC(N)=O)/C(C)=C/[C@@H]1C)C2=O,–,–,108,106,85,85,92,94,115,84,50,36,93,104,113,91,–,–,86,101
CCN(CC)C(=O)c1ccc(Nc2nc(OCC3CCCCC3)c3nc[nH]c3n2)cc1,33,4,3,0,72,42,95,–,58,7,30,1,18,2,28,7,–,70,–,53
CO[C@H]1C[C@@H]2CC[C@@H](C)[C@@](O)(O2)C(=O)C(=O)N2CCCC[C@H]2C(=O)O[C@H]([C@H](C)C[C@@H]2CC[C@@H](O)[C@H](OC)C2)CC(=O)[C@H](C)/C=C(\C)[C@@H](O)[C@@H](OC)C(=O)[C@H](C)C[C@H](C)/C=C/C=C/C=C/1C,99,92,102,107,99,80,90,92,110,112,44,55,102,90,105,112,72,83,94,118
CN(C)CCCn1cc(C2=C(c3c[nH]c4ccccc34)C(=O)NC2=O)c2ccccc21,119,88,–,64,102,87,108,–,15,2,–,–,–,–,4,3,109,106,–,76
CNc1cc2c(Nc3cccc(Br)c3)ncnc2cn1,100,85,67,75,88,66,96,99,115,59,110,71,87,38,101,74,83,77,77,83
